Data taken from PubChem BioAssay AID588689 (Southern Research Specialized Biocontainment Screening …, 2011).
The whole screen tested about 340,000 compounds, of which about 1,000 (0.29%) were called active. Cut-off read from the data, not from the text of the source: inconclusive = inhibition above about 29% without an active follow-up result; inactive = below that. These entries were drawn from the full list. Entries with a potency or affinity are not part of this list.

Biological target: Genome polyprotein (Dengue virus type 2 (strain 16681-PDK53)) (UniProt P29991)
Assay: Dengue-2 NS5 methyltransferase inhibitors, primary screen, biochemical, confirmation dose response (AID 588689)
Conditions: Dengue-2 NS5 methyltransferase capping enzyme assay, at 25 µM, stronger effect = higher value
[1] = measured here: pilot screen replicate inhibition

SMILES	inhibition	inhibition [1] [%]
CC(C)(C)c1ccc(C(=O)Nc2c3c(nn2C(C)(C)C)CS(=O)(=O)C3)cc1	-9.75% (inactive)	–
CCCOC(=O)CSC1=C(C#N)C(c2ccccc2OC)C(C#N)C(=O)N1 (centres undefined)	-15.9% (inactive)	–
CNC(=O)CC1C(=O)N(C)C(=S)N1NC(=O)c1ccccc1 (centres undefined)	2.33% (inactive)	–
COc1cc(C)ccc1OCCOc1ccccc1Cl	-4.77% (inactive)	–
CCc1ccc(N=C2NC(=O)/C(=C/c3ccc(OCC(=O)O)c(OC)c3)S2)cc1	-3.47% (inactive)	–
COc1cc(CO)cc(Br)c1OCC(=O)O	-12.1% (inactive)	–
Cc1ccc(S(=O)(=O)NCCC(=O)Nc2nccs2)cc1	-0.76% (inactive)	–
Cc1cccc(N(CC(=O)Nc2ccccc2-c2ccccc2)S(=O)(=O)c2ccccc2)c1C	1.45% (inactive)	–
CC(C)(C)c1csc(CS(=O)(=O)c2ccccn2)n1	-4.67% (inactive)	–
Cc1ccc(NC(=O)c2ccc(S(=O)(=O)Nc3c(C)n(C)n(-c4ccccc4)c3=O)cc2)nc1	-5.09% (inactive)	–
CSc1nnc(-c2ccccc2)c(-c2ccccc2)n1	-5.41% (inactive)	–
O=C(CSc1nnc(-c2ccco2)c(-c2ccco2)n1)c1ccccc1	29.5% (inactive)	–
Cc1cccc(NC(=O)CSc2nnc(-c3ccco3)o2)c1C	3.22% (inactive)	–
Cc1cccc(NC(=O)CSc2nnc(-c3ccco3)c(-c3ccco3)n2)c1	25.8% (inactive)	–
Cc1ccccc1NC(=O)CSc1n[nH]c(-c2ccco2)n1	0.76% (inactive)	–
Cc1ccc(NC(=O)CSc2nnc(-c3ccco3)c(-c3ccco3)n2)cc1	14.3% (inactive)	–
COc1cccc(NC(=O)c2ccc3c(O)c(S(=O)(=O)c4ccccc4)c(=O)[nH]c3c2)c1	4.09% (inactive)	–
CCCCn1c(N)c(N(CC(C)C)C(=O)CC2CCCCC2)c(=O)[nH]c1=O	-11.5% (inactive)	–
C[C@@H]1CC2[C@@H]3CC[C@H]4CC(=O)CC[C@]4(C)C3=CC[C@]2(C)[C@@]1(O)C(=O)CO (some centres undefined)	-1.96% (inactive)	–
CC1=C(C(=O)Nc2cccc(C(=O)NC(C)c3ccccc3)c2)SCCO1 (centres undefined)	-4.13% (inactive)	–
CCOc1cc(C=O)cc(Cl)c1OCC(N)=O	-2.73% (inactive)	–
CCOc1cc(C(=O)O)cc(Cl)c1OCC#N	-2.72% (inactive)	–
O=c1[nH]c2ccc(S(=O)(=O)N3CCN(Cc4ccccc4)CC3)cc2[nH]c1=O	-2.74% (inactive)	–

SMILES	inhibition	inhibition [1] [%]
CC(=O)Nc1ccc(-c2csc(NC(=O)C3CCN(S(=O)(=O)c4cccs4)CC3)n2)cc1	-5.78% (inactive)	–
Cc1ccc(N2C(=O)c3ccccc3C2=O)cc1C	-5.39% (inactive)	–
Cc1ccc(N2C(=O)c3ccc(C(=O)O)cc3C2=O)cc1C	9.14% (inactive)	–
COC(=O)c1c(C(=O)OC)c(-c2ccccc2)n2c1CCC2	1.6% (inactive)	–
O=C(O)/C(=C/c1ccc(Cl)c([N+](=O)[O-])c1)c1ccc(S(=O)(=O)N2CCCCC2)s1	15.9% (inactive)	–
O=C(O)/C(=C\c1ccc(Cl)c([N+](=O)[O-])c1)c1ccc(S(=O)(=O)N2CCCC2)s1	0.37% (inactive)	–
O=C(CN1C(=O)C2CCCCC2C1=O)OCC(=O)c1ccc(Cl)s1 (centres undefined)	-7.27% (inactive)	–
O=S(=O)(c1ccc(=S)[nH]c1)N1CCOCC1	-8.4% (inactive)	–
COC(=O)c1cccc(NC(=O)C2CCCN2C(=O)c2cccs2)c1 (centres undefined)	-0.73% (inactive)	–
Cc1cc(C(=O)N/N=C2/CC(C)CC(C)(C)C2)c(C)o1 (centres undefined)	-5.92% (inactive)	–
CC1(C)CC(=O)C2=C(C1)c1c(ccc3ccccc13)NC2c1ccco1 (centres undefined)	-4.19% (inactive)	–
CC1(C)CC(=O)C2=C(C1)c1c(ccc3ccccc13)NC2c1ccc(C(=O)O)cc1 (centres undefined)	2.04% (inactive)	–
COc1ccc(S(=O)(=O)N2CCN(c3ccccc3OC)CC2)cc1C(=O)N1CCCCC1	-9.14% (inactive)	–
Cc1ccccc1OCC(=O)NNC(=S)NC(=O)c1ccccc1[N+](=O)[O-]	-8.89% (inactive)	–
O=C(COc1ccc(Br)cc1)NNC(=S)NC(=O)c1ccccc1[N+](=O)[O-]	10.8% (inactive)	–
Cc1ccsc1CN(C)Cc1nc(C2CC2)no1	1.78% (inactive)	–
COc1ccccc1NS(=O)(=O)c1ccc(N/N=C/c2c(C)nn(-c3ccccc3)c2N2CCCC2)c([N+](=O)[O-])c1	0.96% (inactive)	–
CCOc1cccc(C=NNc2ccc(S(=O)(=O)Nc3ccccc3C(=O)O)cc2[N+](=O)[O-])c1O	9.55% (inactive)	–
CCOc1ccc(C=NNc2ccc(S(=O)(=O)Nc3ccccc3C(=O)O)cc2[N+](=O)[O-])cc1OC	7.77% (inactive)	–
CSc1ccc(C=NNc2ccc(S(=O)(=O)Nc3ccccc3C(=O)O)cc2[N+](=O)[O-])cc1	18.3% (inactive)	–
CCN(Cc1ccccc1)C(=O)c1ccc(C(=O)N(CC)Cc2ccccc2)cc1	-1.55% (inactive)	–
CCc1nc(SCc2ccccc2)n[nH]1	8.1% (inactive)	–
Cc1cc(C(F)(F)F)c(C#N)c(SCC(=O)NC(C)(C)C)n1	-2.7% (inactive)	4.83

SMILES	inhibition	inhibition [1] [%]
COc1cccc(O)c1CN1CCC(n2nccc2NC(=O)c2ccc3c(c2)OCO3)CC1	-3.24% (inactive)	–
CCCCSc1n[nH]c(N)n1	-2.73% (inactive)	–
COc1cccc(NC(=O)Cc2nnc(SCC(=O)NC3=NCCS3)n2C)c1	-1.78% (inactive)	–
CCOc1cc(C(=O)N2CCN=C2SC)cc(OCC)c1OCC	-0.73% (inactive)	–
CCCCCCN1C[C@H](n2cc(C3CC3)nn2)[C@@H](O)C[C@@H]1c1ccc(C)cc1	0% (inactive)	–
COc1ccc(NC2=NCCC(=O)N2Cc2cccs2)cc1	3.14% (inactive)	–
OCC(CO)(CO)N=Cc1c(O)ccc2ccccc12	24.8% (inactive)	–
CN(C)/N=C/c1c(O)ccc2ccccc12	10.4% (inactive)	–
COc1ccc(NC(=O)/C=C/c2ccccc2)c([N+](=O)[O-])c1	-2.2% (inactive)	–
CC(=O)N1c2ccccc2NC2=C(C(=O)CCC2)C1c1ccco1 (centres undefined)	9.11% (inactive)	–
O=C(O)CCN1C(=O)/C(=C\c2ccc(OCc3ccccc3)c(OCc3ccccc3)c2)SC1=S	8.45% (inactive)	–
CCn1c(C)cc(/C=C2/SC(=S)N(CC(=O)O)C2=O)c1C	-89.8% (inactive)	–
O/N=C/c1cc(Br)ccc1OCc1ccc(F)cc1	-7.14% (inactive)	–
Cn1cccc1/C=C1/SC(=S)N(CC(=O)O)C1=O	3.63% (inactive)	–
O=[N+]([O-])c1ccc(COc2ccc(Br)cc2CN2CCOCC2)cc1	-3.16% (inactive)	–
Cn1cccc1/C=C1\SC(=S)N(CC(=O)O)C1=O	-7.69% (inactive)	–
O=C1CCc2cc(S(=O)(=O)Nc3ccccc3)cc3c2N1CCC3	-5.11% (inactive)	–
CCOc1cccc(N2CCN(CCNC(=O)Nc3ccc(C)cc3)CC2)c1C	-3.11% (inactive)	–
CC(C)N(C(=O)[C@H]1C[C@H](CC(=O)NCc2ccco2)C(=O)N2CCc3c([nH]c4cc(CCC(=O)N(C)C)ccc34)[C@]12C)C(C)C	-2.31% (inactive)	1.51
Cc1ccc(-c2nnn(CC(=O)N(c3ccccc3F)C(C(=O)NC3CCCC3)c3ccncc3)n2)o1 (centres undefined)	5.7% (inactive)	–
COC(=O)c1cc(COC(=O)c2nc3nccc(C)n3n2)oc1C	0% (inactive)	–
Clc1ccc(-c2csc(-c3ccno3)n2)cc1	-5.36% (inactive)	–
O=[N+]([O-])c1ccc(NCCCN2CCOCC2)c([N+](=O)[O-])c1	-5.47% (inactive)	–

SMILES	inhibition	inhibition [1] [%]
COc1ccc(CC(=O)Nc2ccc(S(=O)(=O)Nc3cc(OC)nc(OC)n3)cc2)cc1	23.3% (inactive)	–
O=C(O)CCCC(=O)N1CCc2cc(S(=O)(=O)N3CCc4ccccc43)ccc21	-4.13% (inactive)	–
O=C1CCCCC1(O)Cc1ccc2c(c1)OCO2 (centres undefined)	-3.89% (inactive)	–
O=c1cc(-c2ccccc2)oc2cccc(O)c12	-5.07% (inactive)	–
O=c1cc(-c2ccccc2)oc2cc(O)cc(O)c12	-12.6% (inactive)	–
CC(=O)c1cc2c(cc1NC(=O)Cc1ccsc1)OCO2	-0.37% (inactive)	–
O=C(C1CC(c2cccc(Br)c2)=NO1)N1CCc2ccccc2C1 (centres undefined)	-3.92% (inactive)	–
Cc1cccc(OCCn2nc(C(=O)O)c3ccccc3c2=O)c1	2.68% (inactive)	–
O=C(O)c1cccc([N+](=O)[O-])c1C(=O)Nc1cccc2ccccc12	-2.72% (inactive)	–
O=C(Nc1cccc2ccccc12)c1cccc([N+](=O)[O-])c1	-4.08% (inactive)	–
COc1cc(CN=Cc2c(O)n(Cc3ccccc3)c(=S)[nH]c2=O)cc(OC)c1	10.8% (inactive)	–
COc1c(O)ccc(/C=N/NC(=O)c2ccc3c(c2)OCCO3)c1[N+](=O)[O-]	2.38% (inactive)	–
COc1c(O)ccc(/C=N\NC(=O)c2ccc3c(c2)OCO3)c1[N+](=O)[O-]	12.7% (inactive)	–
O=C(c1cc(-c2ccncc2)nc2ccc(Cl)cc12)N1CCN(C(=O)C2CCCO2)CC1 (centres undefined)	-1.35% (inactive)	–
COC1=CC(=O)C=C(OC)C1=O	-8.21% (inactive)	–
CC/C=C\C/C=C\C/C=C\CCCCCCCC(=O)O	2.2% (inactive)	–
CN(CC(=O)Nc1ccccc1Cl)C(=O)CSc1nnc(-c2ccco2)o1	-1.47% (inactive)	–
CN1CCN(NC(=O)c2cc(S(=O)(=O)N3CCOCC3)c(Cl)cc2Cl)CC1	1.45% (inactive)	–
O=C(NC(C(=O)c1ccccc1)N1CCOCC1)c1cccs1 (centres undefined)	-6.21% (inactive)	–
CCCCN1C(=O)N(CCc2ccc(F)cc2)S(=O)(=O)c2cc(C(F)(F)F)ccc21	-0.33% (inactive)	1.51
COc1ccc2nc3ccccc3nc2c1N	40.2% (inactive)	–
Cc1cccc2nc3ccccc3nc12	-0.76% (inactive)	–
